B2AR ag = human beta-2 adrenergic receptor agonism by FAP. P07550. Am2.2-beta2AR cells, FAP receptor internalization, flow cytometry. response, % (no concentration beside the values). actives 0.43% (n = 340,000). AID 504454;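 active means response above a set limit, near 3 SD of response in nonfluorescent compounds, cut at about 42% in these data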
Target sequence (P07550 whole entry, looked up): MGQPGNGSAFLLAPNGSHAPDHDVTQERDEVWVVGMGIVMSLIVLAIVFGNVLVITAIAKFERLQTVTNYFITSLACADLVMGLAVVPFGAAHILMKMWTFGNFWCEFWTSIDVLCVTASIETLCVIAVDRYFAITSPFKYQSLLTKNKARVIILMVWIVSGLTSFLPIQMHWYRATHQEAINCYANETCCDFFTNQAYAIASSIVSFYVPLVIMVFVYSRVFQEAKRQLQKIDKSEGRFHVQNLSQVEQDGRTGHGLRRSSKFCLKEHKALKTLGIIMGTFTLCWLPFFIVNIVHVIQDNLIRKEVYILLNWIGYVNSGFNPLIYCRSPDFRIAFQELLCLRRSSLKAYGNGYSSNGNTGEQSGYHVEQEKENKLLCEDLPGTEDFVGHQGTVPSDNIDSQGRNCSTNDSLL
TIM10 inh = TIM10 yeast growth inhibition; actives 1.4% (n = 330,000); inhibition, % at 10 µM; S. cerevisiae TIM10 strain growth, BacTiter-Glo luminescence, 24 h; AID 463195;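 active means inhibition of 40% or more at the single tested concentration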;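 further: wild-type TIM10 isogenic control strain grown at permissive 25 °C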
tim23-1 inh = inhibits growth of tim23-1 mutant yeast; actives 1.3% (n = 330,000); inhibition, % at 20 µM; AID 463212; S. cerevisiae tim23-1 growth, BacTiter-Glo luminescence, 24 h;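 active means growth inhibition of the mutant yeast at or above 50%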;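 further: temperature-sensitive mutant grown at 25 °C; plate controls were DMSO-treated mutant yeast for no effect and medium wells lacking yeast for full effect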
tim10-1 inh = inhibits growth of tim10-1 mutant yeast; S. cerevisiae tim10-1 ts strain growth, BacTiter-Glo, 24 h; AID 463190; inhibition, % at 20 µM; actives 2.2% (n = 330,000);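 active means inhibition of at least 40%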;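 further: mutant grown at 25 °C; 0% = DMSO wells with yeast and 100% = wells holding no yeast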
PfHsp90 yeast 2 = reduces growth (ATP signal) of yeast expressing P. falciparum Hsp90. S. cerevisiae expressing PfHsp90, BacTiter-Glo ATP, 48 h; yeast lacking PDR1 and PDR3 efflux regulators. inhibition, % at 9.4 µM. actives 0.32% (n = 310,000);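 active means every replicate shows inhibition above about 80%, whatever the replicate mean, limit read from the data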;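 further: 0% = DMSO neutral controls and 100% = 20 µM radicicol positive controls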
tim10-1 confirm = confirmation of tim10-1 mutant yeast growth inhibitors | actives 56% (n = 7,400) | inhibition, % at 20 µM | S. cerevisiae tim10-1 ts strain growth, BacTiter-Glo, 24 h | shares compounds with tim10-1 inh;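 active means inhibition of yeast growth at or above a set limit in either of two repeat tests at 20 µM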;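 further: tim10-1 mutant grown at permissive 25 °C to find synthetic lethal compounds; 0% = DMSO yeast wells and 100% = medium wells without yeast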
tim10 confirm = confirmation of TIM10 yeast growth inhibitors. inhibition, % at 10 µM. actives 63% (n = 4,600). shares compounds with TIM10 inh. S. cerevisiae tim10 strain growth, BacTiter-Glo luminescence, 24 h;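 active means inhibition of yeast growth at or above a set limit in either of two replicates at 10 µM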;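 further: this counterscreen used the strain with wild-type TIM10; 0% = yeast with DMSO and 100% = medium wells lacking yeast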
tim23-1 confirm = tim23-1 yeast growth inhibition, confirmed | shares compounds with tim23-1 inh | S. cerevisiae tim23-1 growth, BacTiter-Glo luminescence, 24 h | inhibition, % at 20 µM | actives 83% (n = 4,400);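 active means inhibition above about 39% in either of two replicate wells at 20 µM, limit read from the data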;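 further: temperature-sensitive tim23-1 mutant grown at 25 °C; 0% = DMSO wells with yeast and 100% = medium wells without yeast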
Numbers without * were called inactive; i = inactive; . = no result given. Only some compounds are listed: those with a hit (about 3.8% of all), similar ones and a draw of the others.

SMILES | B2AR ag | TIM10 inh | tim23-1 inh | tim10-1 inh | PfHsp90 yeast 2 | tim10-1 confirm | tim10 confirm | tim23-1 confirm
COc1ccccc1-[n+]1c(C)cc(/C=C2\Sc3ccccc3N2C)cc1C | i | 75* | 70* | 57* | -26 | 77* | 60* | 72*
CCC(C(=O)O/N=C(\N)c1cccc(C)c1)c1ccccc1 (stereo unspecified) | -3 | 54* | 61* | 63* | 19 | 53* | -30 | 55*
Cc1ccc(C2CC(c3cccs3)=NN2C(=O)c2ccco2)o1 (stereo unspecified) | -22 | 22 | 43 | 24 | 3 | . | . | .
Cc1cccc(CS(=O)(=O)c2ncc(Cl)c(C(=O)Nc3c(C)cccc3C)n2)c1 | 30 | 9 | 56* | 46* | -10 | -55 | . | 21
O=C(Nc1cccc2ccccc12)c1ccc([N+](=O)[O-])o1 | 2 | 68* | 78* | 80* | -18 | 75* | 74* | 75*
COc1cc(O)c(C(=O)CC(=O)c2ccncc2)c(OC)c1 | 0 | . | . | . | -14 | . | . | .
S=c1[nH]nc(C2CCCCC2)n1/N=C/C=C/c1ccccc1 | 11 | 39 | 57* | 54* | -21 | 31 | . | 37
Cc1ccc(NC(=O)c2cc(S(=O)(=O)N(C)C)ccc2N2CCCC2)cc1F | 2 | 9 | 23 | 15 | -9 | . | . | .
CCCCn1c(N)c(N(CCC(C)C)C(=O)c2ccc(N3CCCC3=O)cc2)c(=O)[nH]c1=O | -6 | 2 | -8 | 7 | 16 | . | . | .
COc1ccc(C(=O)On2c(-c3ccc(Br)cc3)nc3ccccc3c2=O)cc1 | 15 | 74* | 61* | 57* | 2 | 52* | 74* | 79*
CCOC(=O)C1=C(COC(=O)CNS(=O)(=O)c2ccc(NC(C)=O)cc2)NC(=O)NC1C (stereo unspecified) | 7 | . | . | . | 2 | . | . | .
Cc1ccccc1/C=N/n1c(C2CCCCC2)n[nH]c1=S | 2 | 26 | 40 | 27 | -23 | . | . | .
CCN1C(=O)/C(=C\N(C(C)=O)c2ccccc2)OC1=S | 13 | 61* | 70* | 49* | -8 | 57* | 58* | 57*
O=c1cc(CCl)nc(Cc2c(Cl)cccc2Cl)[nH]1 | 3 | -9 | 1 | -2 | -1 | . | . | .
CCCOc1ccc2c(c1)C(=NN=C(N)N)c1cc(OCCC)ccc1-2 | 8 | 32 | 62* | 76* | 0 | 38* | . | 33
O=C(O)c1ccc(S(=O)(=O)/N=C2\C=C(Nc3ccccc3F)C(=O)c3ccccc32)cc1 | 24 | 74* | 81* | 79* | 24 | 84* | 74* | 89*
O=C(NC1=NCCS1)c1cc(-c2cccs2)nc2ccccc12 | -6 | 46* | 50* | 48* | -11 | 46* | 31* | 54*
O=C(N/N=C/c1ccco1)c1cc(C2CC2)[nH]n1 | -8 | 5 | 7 | 2 | 13 | . | . | .
CCOC(=O)c1c(S(=O)(=O)N(C)C2CCCCC2)c(C)n(C)c1C | 0 | 14 | 21 | 16 | 33 | . | . | .
O=C(c1ccccc1)c1ccc2cc(O)ccc2c1 | -3 | 26 | 59* | 48* | -14 | 35* | . | 53*
CC(NC(=O)c1ccc(F)cc1)c1ccc2c(c1)CCCC2 (stereo unspecified) | -10 | 0 | 12 | -3 | 1 | . | . | .
c1ccc(-c2nnc(-c3ccccn3)c(-c3ccccn3)n2)nc1 | -5 | 10 | 2 | 16 | . | . | . | .
Cc1cc(C)c2c(N)c(S(=O)c3ccc(C(C)(C)C)cc3)sc2n1 (stereo unspecified) | -11 | 35 | 60* | 63* | -5 | 44* | . | 62*
Cc1ccc(OCc2cc(C(=O)N3CCC(Oc4cccnc4)CC3)no2)cc1C | 0 | 30 | 28 | 36 | 14 | . | . | .
Cc1ccc(NC(=O)COc2ccccc2C=O)cc1Cl | 1 | 51* | 69* | 43* | 18 | 26 | 51* | 69*
SMILES | B2AR ag | TIM10 inh | tim23-1 inh | tim10-1 inh | PfHsp90 yeast 2 | tim10-1 confirm | tim10 confirm | tim23-1 confirm
O=S(=O)(Nc1ccc(-c2csc(-c3ccccc3)n2)cc1)c1ccc(F)cc1 | -2 | 38 | 49 | 21 | . | . | . | .
O=C(c1cc(-c2ccc(O)cc2)on1)N1CCN(c2ccc(F)cc2)CC1 | 7 | 41* | 52* | 49* | -11 | 26 | 41* | 46*
CN(CCc1ccccc1)C(=O)c1cccc(NC(=O)Cc2cccc(NC(=O)C3CCN(C(=O)c4ccccc4)CC3)c2)c1 | -15 | . | . | . | -5 | . | . | .
O=C(CSc1nnc(NC(=O)C2CC2)s1)Nc1ccc(F)cc1F | -3 | 6 | 14 | 11 | 24 | . | . | .
COc1cc(-c2nc3ccccc3s2)ccc1O | -7 | 49* | 52* | 50* | -14 | 53* | 48* | 55*
O=C1CN(CC(=O)NC2CCCc3ccccc32)CCN1 (stereo unspecified) | -1 | 8 | -1 | -7 | 2 | . | . | .
Cc1ccc([C@H]2C(C(=O)O)=CC[C@@H](c3ccc(C)cc3)N2S(=O)(=O)c2ccccc2C)cc1 | 3 | 8 | 28 | 14 | -21 | . | . | .
COC(=O)C(C(=O)OC)[C@@H]1C=C[C@H](C[N+](=O)[O-])N(C(C)=O)C1 | 3 | . | . | . | -16 | . | . | .
COc1ccc(S(=O)(=O)N2CCC3CC2c2cc(N4CCOCC4)ccc23)cc1 (stereo unspecified) | 2 | . | . | . | -5 | . | . | .
Cc1cccn2cc(-c3ccc(S(=O)(=O)N4CCCCC4)cc3)nc12 | 4 | 48* | 45 | 62* | 8 | 70* | 63* | .
COc1ccccc1C1NC(=O)NC(C)=C1C(=O)OC1CCC(C)CC1 (stereo unspecified) | 2 | 1 | 17 | 20 | -27 | . | . | .
Cc1cccc(/C(N)=N/OC(=O)Cc2ccccc2)c1 | -5 | 34 | 30 | 37 | 8 | . | . | .
CCSc1nc2ccccc2n1C(=O)/C=C\c1ccc(OC)c(OC)c1 | 51* | 52* | 35 | 65* | 8 | 56* | -24 | .
CCCn1c(NC(=O)c2ccc([N+](=O)[O-])o2)nc2ccccc21 | 7 | 41* | 51* | 55* | -9 | 49* | 61* | 58*
Cc1cccc(/C(N)=N/OC(=O)N2c3ccccc3Sc3ccccc32)c1 | 0 | 83* | 60* | 65* | -24 | 52* | -32 | 45*
CCCc1nnc(NC(=O)c2nc(S(=O)(=O)Cc3cccc(C)c3)ncc2Cl)s1 | 24 | 7 | 6 | 23 | 4 | . | . | .
O=Cc1coc2ccc3ccccc3c2c1=O | 11 | 28 | 76* | 50* | 3 | 28 | . | 74*

Bioassay records (PubChem BioAssay)
